The source made the active and inactive calls.
Key:
[1] = biological target: Albumin (Bos taurus) (UniProt P02769); test: bovine serum albumin binders on microarray, profiling panel, artefact control for SMM control protein annotation, biochemical, small-molecule microarray, Alexa647 label, 635/667 nm fluorescence (AID 1118); conditions: BSA-A647 binding, fluorescence 635 nm, higher = more signal;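 note: score merges 667 nm emission intensity and signal-to-noise per printed compound spot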
[2] = small-molecule microarray binders of probe aXIP, primary screen, biochemical, NeuroSMM set, 635/667 nm fluorescence (AID 1119); conditions: higher = more signal, called active from +8 up or from −8 down;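 note: probe is the protein aXip251-270 applied at 1 µg/mL to compound-printed slides; binding of probe to printed compounds measured as 667 nm fluorescence plus signal to noise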
[3] = small-molecule binders of probe aNOTCH3, primary screen, biochemical, small-molecule microarray, 635/667 nm fluorescence (AID 1120); conditions: higher = more signal;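 note: probe is a biotin-tagged antibody raised against NOTCH3 rather than NOTCH3 protein; score merges spot fluorescence near 667 nm with spot signal to noise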
[4] = small-molecule binders of probe aNOTCH2, primary screen, biochemical, small-molecule microarray, 635/667 nm fluorescence (AID 1121); conditions: higher = more signal;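 note: score merges feature fluorescence read at 667 nm with its signal to noise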
[5] = biological target: Carbonic anhydrase 2 (Homo sapiens) (UniProt P00918); test: CAII small-molecule binders, profiling panel, biochemical, small-molecule microarray, Alexa647-labelled CAII (AID 1122); conditions: CAII-A647 binding fluorescence, higher = more signal
[6] = COS7 lysate on small-molecule microarray, probe aHis, 635 nm (AID 1123); conditions: COS7 cell lysate, fluorescence, higher = more signal;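 note: z-score combines 667nm fluorescence intensity with signal-to-noise per printed compound spot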
[7] = compound binding in COS7 lysate, probe aLAP1, primary screen, cell lysate, small-molecule microarray (AID 1124); conditions: probe aLAP1, fluorescence, higher = more signal;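 note: lysate comes from COS7 cells expressing LAP1 and is applied at 0.3 µg/mL; score merges spot fluorescence near 667 nm with signal-to-noise over triplicate slides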
[8] = tested on: Sam68 (KHDRBS1); test: Sam68 small-molecule binders, primary screen, biochemical, small-molecule microarray, 635 nm fluorescence (AID 1125); conditions: small-molecule microarray binding, higher = more signal;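 note: score merges 667 nm channel intensity with signal to noise over triplicate slides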
[9] = tested on: Chordin-like protein 2 (CHRDL2); test: CHRDL2 small-molecule binders, primary screen, biochemical, small-molecule microarray, 635 nm fluorescence (AID 1126); conditions: small-molecule microarray binding, fluorescence 635 nm; higher = more signal;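 note: printed compound slides probed with Chrdl2 protein at 4 µg/mL for 1 h at 4 C; score merges 667 nm emission intensity with signal to noise over three replicate slides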
[10] = biological target: Concanavalin-A (Canavalia ensiformis) (UniProt P02866); test: ConA small-molecule binders, primary screen, artefact control for SMM control protein annotation, biochemical, small-molecule microarray, Alexa647 label, 635 nm (AID 1127); conditions: ConA-A647 binding fluorescence, higher = more signal;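 note: z combines 667 nm emission intensity with signal-to-noise across three replicate slides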
Chain of Concanavalin-A (Canavalia ensiformis) (P02866 whole entry, looked up): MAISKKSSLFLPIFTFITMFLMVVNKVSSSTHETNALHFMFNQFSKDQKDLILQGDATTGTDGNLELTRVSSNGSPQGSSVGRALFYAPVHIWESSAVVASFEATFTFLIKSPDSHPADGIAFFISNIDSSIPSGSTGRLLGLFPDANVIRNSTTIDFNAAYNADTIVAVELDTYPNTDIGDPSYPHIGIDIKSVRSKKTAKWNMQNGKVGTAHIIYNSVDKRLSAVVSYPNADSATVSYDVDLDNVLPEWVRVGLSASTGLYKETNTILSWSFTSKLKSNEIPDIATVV

Chain of Albumin (Bos taurus) (P02769 whole entry, looked up): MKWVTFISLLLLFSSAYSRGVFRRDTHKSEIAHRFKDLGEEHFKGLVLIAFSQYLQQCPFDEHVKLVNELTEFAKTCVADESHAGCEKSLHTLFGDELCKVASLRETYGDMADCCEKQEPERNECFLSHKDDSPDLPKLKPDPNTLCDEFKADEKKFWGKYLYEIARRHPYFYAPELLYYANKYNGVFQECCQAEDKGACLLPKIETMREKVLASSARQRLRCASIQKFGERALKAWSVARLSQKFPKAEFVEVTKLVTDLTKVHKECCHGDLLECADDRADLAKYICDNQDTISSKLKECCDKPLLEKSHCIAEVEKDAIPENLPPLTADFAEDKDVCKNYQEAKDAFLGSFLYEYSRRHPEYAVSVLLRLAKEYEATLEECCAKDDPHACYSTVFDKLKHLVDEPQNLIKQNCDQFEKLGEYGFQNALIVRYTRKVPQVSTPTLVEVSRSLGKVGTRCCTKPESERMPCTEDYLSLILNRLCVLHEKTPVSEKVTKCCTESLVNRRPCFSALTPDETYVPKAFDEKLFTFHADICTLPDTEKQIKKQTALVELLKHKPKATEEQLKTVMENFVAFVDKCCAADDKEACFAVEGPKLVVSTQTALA

Row | Compound | composite z-score [1] | composite Z-score [2] | composite z-score [3] | composite z-score [4] | composite z-score [5] | composite z-score [6] | composite z-score [7] | composite z-score [8] | composite z-score [9] | composite z-score [10]
1 | C=CC[C@]1(C(=O)NCc2ccccc2)N=C(c2ccc(OCCCO)cc2)O[C@H]1c1ccccc1CN=[N+]=[N-] | 0.183 | -0.451 (inactive) | 0.367 | -0.104 | 0.563 | 0.935 | 0.403 | 1.31 | -0.329 | 0.79
2 | COCCOC(=O)N1C(=O)[C@@]2(c3cc(C#CC4(O)CCCCCC4)ccc31)[C@H](C(=O)Nc1nc3ccccc3s1)[C@H]1C(=O)O[C@H](c3ccccc3)[C@H](c3ccccc3)N1[C@@H]2c1ccc(OCCO)cc1 | 0.345 | -0.245 (inactive) | 0.246 | -0.0009 | 0.503 | 0.541 | 0.324 | 1.3 | 0.637 | 1.1
3 | C=C[C@H](C)[C@@H](OC(=O)Nc1ccc(SC)cc1)c1ccc(O)c2ccccc12 | 0.0219 | -0.552 (inactive) | 0.0636 | -0.0928 | 0.609 | 1.84 | 0.188 | 1.32 | 1.13 | 1.02
4 | O=C1C2C=CC(C(O)COCc3ccccc3)N(Nc3ccc([N+](=O)[O-])cc3)C2C(=O)N1c1ccccc1 (stereo not given) | 0.734 | 0.845 (inactive) | 0.271 | 0.0449 | 0.766 | 2.9 | 0.143 | 1.31 | 0.412 | 0.519
5 | C=CC[C@]1(C(=O)N2CCOCC2)N=C(c2ccc(OCCCO)cc2)O[C@H]1c1ccccc1N=[N+]=[N-] | 0.561 | 0.193 (inactive) | 0.298 | -0.0896 | 0.751 | 2.77 | 0.647 | 1.29 | -0.521 | 1.09
6 | CCCCCCCCCCC(O)C1C=CC2C(=O)NC(=O)C2N1Nc1ccc(Cl)cc1Cl (stereo not given) | 0.145 | -0.383 (inactive) | -0.0288 | -0.077 | 0.442 | 1.66 | 0.192 | -0.0789 | 0.0425 | 0.248
7 | OB1C=CCC(CCc2ccccc2)O1 (stereo not given) | -0.923 | -0.601 (inactive) | -0.191 | -0.153 | -0.498 | -0.622 | -0.803 | -1.31 | 0.317 | -1.34

Reference: PubChem BioAssay
